In PubChem BioAssay (NCI):
Compounds without any hit were thinned out: in the full panel of roughly 83,000, 20% have a hit.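 Each cell line was grown in a 96-well plate and treated with one concentration of compound for 48 hours. Values below 10 were considered active.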 Values without a mark were called inactive. Active and inactive are the calls of the source.

system: SK-OV-3 ovarian; test: NCI-60 one-dose screen, 48 h (100 = growth as untreated, 0 = no growth, -100 = all killed); details: 10 µM unless noted

Q: For CCOc1ccc(NC(=O)Nc2cc(C(C)C)ccc2C)cc1, which growth is on record?
A: 93.4%

Q: NS(=O)(=O)c1ccc(-n2nc(-c3ccc(Cl)cc3)ccc2=O)cc1 was tested. Which growth did it give?
A: 93.8%

Q: Which growth does the source give for COC(OC)C1(c2ccccc2)NC(=O)NC1=O (centres undefined) here?
A: 102%

Q: For CC1=C[S+](c2ccccc2)c2cccc3cc4ccccc4c1c23 (centres undefined), which growth is on record?
A: 0.639% (active)

Q: With O=C(Nc1ccccc1F)Nc1ccccc1Cl as the molecule, how does the growth read?
A: 104%

Q: How did the growth turn out when O=C(C[n+]1ccccc1Cl)c1ccc2c(c1)CCCC2 was run?
A: 99.7%

Q: Which growth does the source give for COc1cc(-c2nc3sc(C)cn3c2/C=C2\C(=O)Nc3ccccc32)c(Br)c(OC)c1OC here?
A: 31.2%

Q: CC1(C)N=C(N)N=C(N)N1c1cccc(CCCCc2ccccc2)c1 was tested. Which growth did it give?
A: 30.3%

Q: For COc1ccc(/C=C2\CS(=O)(=O)C/C(=C\c3ccc(OC)cc3)C2=O)cc1, which growth is on record?
A: 25.4%

Q: With CN1CCN(CC(O)COc2c(Br)c(Br)c(Br)c3c2OC(C)(C)C3)CC1 (centres undefined) as the molecule, how does the growth read?
A: 109%

Q: CC1(C)N=C(N)N=C(N)N1c1ccc(OCC(=O)Nc2ccccc2)c(Cl)c1 was tested. Which growth did it give?
A: 57.3%

Q: For COc1ccc2c(c1)nnc1c3cccnc3[nH]c21, which growth is on record?
A: 19%

Q: For CC(=O)N[C@@H](CNC(=O)c1cc(NC(=O)c2cc(NC(=O)c3cc(NC(=O)c4nccn4C)cn3C)cn2C)cn1C)CC(=O)Nc1cn(C)c(C(=O)Nc2cc(C(=O)Nc3cc(C(=O)Nc4cc(C(=O)NCCCN(C)CCCNC(=O)c5cccc(C(=O)O)c5)n(C)c4)n(C)c3)n(C)c2)n1, which growth is on record?
A: 115%

Q: For Nc1ccc(S(=O)(=O)Nc2cc(I)cc(I)c2)cc1, which growth is on record?
A: 117%
